# According to PubChem BioAssay (EPA / NIEHS):
# Several values for one entry are separate records, joined by “and”; a condition that tells them apart may be missing. Equal entries are not always repeated. Inconclusive results are not listed. More than one record can exist for a structure, and the calls need not agree. Activity calls are given as the source filed them. Rule for the calls: active = hit-call score of the fitted dose curve at least 0.9, where 1 is the maximum; inconclusive = response in the unintended direction; inactive = score below 0.9.
# Columns and labels:
# [1] = biological target: human Matrix Metalloproteinase-3 (MMP3), MMP3 (gene 4314) (UniProt P08254); experiment: NVS_ENZ_hMMP3: NovaScreen (NVS) Enzymatic Assay for human Matrix Metalloproteinase-3 (MMP3) (AID 2283185)
# Method in brief: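 Fluorescent substrate turnover by recombinant MMP3 read after 1 h, signal loss scored against DMSO. Compounds first run in duplicate at 25 uM single dose, then actives confirmed by concentration series.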
# [2] = biological target: human Phosphodiesterase 5 (PDE5), PDE5A (gene 8654) (UniProt O76074); experiment: NVS_ENZ_hPDE5: NovaScreen (NVS) Enzymatic Assay for human Phosphodiesterase 5 (PDE5) (AID 2283194)
# Method in brief: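 Screening began in duplicate at 25 uM, with actives taken into concentration-response. Enzyme activity of recombinant PDE5 toward its substrate was measured at 1 h by fluorescence mobility-shift detection, relative to DMSO controls.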
# [3] = biological target: human Phosphodiesterase 10 (PDE10), PDE10A (gene 10846) (UniProt Q9Y233); experiment: NVS_ENZ_hPDE10: NovaScreen (NVS) Enzymatic Assay for human Phosphodiesterase 10 (PDE10) (AID 2283195)
# Method in brief: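 Readout is fluorescence intensity following electrophoretic mobility-shift separation, 1 h after dosing of isolated PDE10A protein. Hits meeting a preset threshold at 25 uM went to concentration series (max 50 uM), analysed relative to DMSO.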
# [4] = biological target: human Mitogen- and Stress-activated Protein Kinase-1 (Msk1), RPS6KA5 (gene 9252) (UniProt O75582); experiment: NVS_ENZ_hMsk1: NovaScreen (NVS) Enzymatic Assay for human Mitogen- and Stress-activated Protein Kinase-1 (Msk1) (AID 2283187)
# Method: (§1) NVS_ENZ_hMsk1 is a biochemical, single-readout assay that uses extracted gene-proteins in a cell-free assay. Measurements were taken 1 hour after chemical dosing in a 384-well plate.NVS_ENZ_hMsk1 is one of one assay component(s) measured or calculated from the NVS_ENZ_hMsk1 assay. It is designed to make measurements of enzyme activity, a form of enzyme reporter, as detected with fluorescence intensity signals by Fluorescence and electrophoretic mobility shift technology.Data from the assay component NVS_ENZ_hMsk1 was analyzed into 1 assay endpoint. This assay endpoint, NVS_ENZ_hMsk1, was analyzed in the positive analysis fitting direction relative to DMSO as the negative control and baseline of activity. Using a type of enzyme reporter, loss-of-signal activity can be used to understand changes in the enzymatic activity as they relate to the gene RPS6KA5. Furthermore, this assay endpoint can be referred to as a primary readout, because this assay has produced multiple assay endpoints where this one serves a enzymatic activity function. To generalize the intended target to other relatable targets, this assay endpoint is annotated to the kinase intended target family, where the subfamily is serine/threonine kinase.
# (§2) Binding assays used specific radioligands (tritiated, iodinated) with non-radioactive competitive displacement ligands in agonist or antagonist protocols (as indicated) and various reference compounds and inhibitors to titrate specific binding to receptors and transporters. Most enzyme assays (CYPs, kinases, phosphatases, proteases, HDACs) used recombinant protein and specific substrates (fluorescence mostly, some colorimetric and radioactive) and inhibitors, followed by a biochemical separation of substrate and product. All assays for the biochemical HTS were initially run in duplicate at a single concentration (10 uM for CYP450 assays and 25 uM for all others). Assay-chemical combinations meeting a pre-defined threshold (e.g., 30% inhibition and other criteria defined below) were then run in singleton concentration-response format with maximum concentration of 20 uM for CYPs and 50 uM for all others. Each assay was run with positive and negative controls, and concurrent controls on every plate. The follow-up (secondary) screen tested active chemical-pairs in concentration series, as well as a few additional assays not tested in the primary screen, some selected negative inactives, and several cases re-run in the concentration series for confirmatory purposes.
# [5] = biological target: cAMP-dependent protein kinase catalytic subunit alpha (Homo sapiens) (UniProt P17612); experiment: NVS_ENZ_hPKA: NovaScreen (NVS) Enzymatic Assay for human Protein Kinase A (PKA) (AID 2283192)
# Method: as §1, with “NVS_ENZ_hPKA” for “NVS_ENZ_hMsk1”, “plate.NVS_ENZ_hPKA” for “plate.NVS_ENZ_hMsk1”, “NVS_ENZ_hPKA,” for “NVS_ENZ_hMsk1,”, “PRKACA.” for “RPS6KA5.”
# as §2
# [6] = biological target: human Phosphodiesterase 4A1 (PDE4A1), PDE4A (gene 5141) (UniProt P27815); experiment: NVS_ENZ_hPDE4A1: NovaScreen (NVS) Enzymatic Assay for human Phosphodiesterase 4A1 (PDE4A1) (AID 2283191)
# Method in brief: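 Fluorescent substrate turnover by recombinant PDE4A1 read after 1 h by mobility-shift separation. Primary duplicate screen at 25 uM; hits retested in concentration series with a 50 uM maximum, relative to DMSO.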
# [7] = biological target: human Matrix Metalloproteinase-9 (MMP9), MMP9 (gene 4318) (UniProt P14780); experiment: NVS_ENZ_hMMP9: NovaScreen (NVS) Enzymatic Assay for human Matrix Metalloproteinase-9 (MMP9) (AID 2283190);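 note: cell-free recombinant MMP9 protease activity read by fluorescent substrate signal; active means inhibition seen as loss of fluorescence signal versus DMSO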
# Method in brief: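 Cell-free fluorescence-intensity enzyme activity assay using extracted protein, read 1 h after dosing. Loss of signal versus DMSO baseline indicates inhibition; primary screen in duplicate at 25 uM, actives followed up in concentration series.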
# [8] = biological target: human Phosphoinositide 3-kinase alpha (PI3Ka), PIK3CA (gene 5290) (UniProt P42336); experiment: NVS_ENZ_hPI3Ka: NovaScreen (NVS) Enzymatic Assay for human Phosphoinositide 3-kinase alpha (PI3Ka) (AID 2283196)
# Method in brief: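 Enzyme activity as fluorescence after mobility-shift separation of substrate and product, 1 h reaction, recombinant human PI3Kα; concentration-response to 50 uM max for chemicals passing a 25 uM duplicate screen.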
# human Phosphodiesterase 4A1 (PDE4A1), PDE4A (gene 5141), sequence (P27815 whole entry, looked up): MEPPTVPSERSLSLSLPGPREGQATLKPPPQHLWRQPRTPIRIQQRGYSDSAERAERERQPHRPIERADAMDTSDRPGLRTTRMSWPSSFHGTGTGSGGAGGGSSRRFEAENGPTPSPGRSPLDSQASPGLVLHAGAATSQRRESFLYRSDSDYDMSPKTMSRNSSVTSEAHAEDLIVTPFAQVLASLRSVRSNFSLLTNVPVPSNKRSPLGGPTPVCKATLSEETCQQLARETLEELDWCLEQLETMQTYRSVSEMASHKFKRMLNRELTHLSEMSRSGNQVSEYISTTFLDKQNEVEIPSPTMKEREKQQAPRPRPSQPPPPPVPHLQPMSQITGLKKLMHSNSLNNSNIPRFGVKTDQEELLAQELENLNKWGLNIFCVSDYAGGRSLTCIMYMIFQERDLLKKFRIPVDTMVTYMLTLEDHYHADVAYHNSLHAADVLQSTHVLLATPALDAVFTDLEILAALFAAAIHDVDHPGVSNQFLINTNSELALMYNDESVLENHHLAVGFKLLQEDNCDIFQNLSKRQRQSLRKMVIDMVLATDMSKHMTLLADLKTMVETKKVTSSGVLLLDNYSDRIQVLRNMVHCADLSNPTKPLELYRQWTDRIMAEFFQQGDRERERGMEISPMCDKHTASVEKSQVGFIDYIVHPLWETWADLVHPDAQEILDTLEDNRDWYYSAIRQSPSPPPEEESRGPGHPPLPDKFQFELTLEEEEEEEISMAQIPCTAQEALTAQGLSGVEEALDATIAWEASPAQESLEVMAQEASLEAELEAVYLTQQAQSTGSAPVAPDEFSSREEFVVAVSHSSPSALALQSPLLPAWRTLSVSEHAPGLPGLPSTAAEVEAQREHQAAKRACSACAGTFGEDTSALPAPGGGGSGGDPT
# human Phosphodiesterase 10 (PDE10), PDE10A (gene 10846), sequence (Q9Y233 whole entry, looked up): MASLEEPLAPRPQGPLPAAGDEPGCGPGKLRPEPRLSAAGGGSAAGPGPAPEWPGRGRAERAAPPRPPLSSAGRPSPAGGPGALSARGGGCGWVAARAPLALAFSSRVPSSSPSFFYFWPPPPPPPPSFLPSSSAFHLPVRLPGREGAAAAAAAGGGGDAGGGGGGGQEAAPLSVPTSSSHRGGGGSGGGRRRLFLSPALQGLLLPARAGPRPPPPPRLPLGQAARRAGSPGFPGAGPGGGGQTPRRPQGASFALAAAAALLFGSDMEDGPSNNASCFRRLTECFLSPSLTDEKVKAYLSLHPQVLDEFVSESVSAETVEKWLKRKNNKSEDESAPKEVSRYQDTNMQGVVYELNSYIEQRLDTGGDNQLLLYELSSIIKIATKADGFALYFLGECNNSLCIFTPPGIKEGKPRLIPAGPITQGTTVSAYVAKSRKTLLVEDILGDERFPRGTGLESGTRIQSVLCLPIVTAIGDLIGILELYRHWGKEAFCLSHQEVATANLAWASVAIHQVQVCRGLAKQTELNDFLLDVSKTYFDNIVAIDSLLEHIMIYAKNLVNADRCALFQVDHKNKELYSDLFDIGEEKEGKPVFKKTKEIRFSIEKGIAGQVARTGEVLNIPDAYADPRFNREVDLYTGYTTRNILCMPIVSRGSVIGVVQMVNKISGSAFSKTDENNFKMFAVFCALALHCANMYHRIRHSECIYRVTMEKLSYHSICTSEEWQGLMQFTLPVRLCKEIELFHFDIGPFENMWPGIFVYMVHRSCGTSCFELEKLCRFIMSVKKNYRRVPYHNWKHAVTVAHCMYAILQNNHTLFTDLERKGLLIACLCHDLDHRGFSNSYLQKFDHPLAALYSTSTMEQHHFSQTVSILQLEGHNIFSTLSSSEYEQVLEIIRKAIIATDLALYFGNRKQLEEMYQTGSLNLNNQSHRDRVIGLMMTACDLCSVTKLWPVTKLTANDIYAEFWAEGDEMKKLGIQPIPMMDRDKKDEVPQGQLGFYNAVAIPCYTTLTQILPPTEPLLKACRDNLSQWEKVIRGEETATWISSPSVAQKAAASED
# human Mitogen- and Stress-activated Protein Kinase-1 (Msk1), RPS6KA5 (gene 9252), sequence (O75582 whole entry, looked up): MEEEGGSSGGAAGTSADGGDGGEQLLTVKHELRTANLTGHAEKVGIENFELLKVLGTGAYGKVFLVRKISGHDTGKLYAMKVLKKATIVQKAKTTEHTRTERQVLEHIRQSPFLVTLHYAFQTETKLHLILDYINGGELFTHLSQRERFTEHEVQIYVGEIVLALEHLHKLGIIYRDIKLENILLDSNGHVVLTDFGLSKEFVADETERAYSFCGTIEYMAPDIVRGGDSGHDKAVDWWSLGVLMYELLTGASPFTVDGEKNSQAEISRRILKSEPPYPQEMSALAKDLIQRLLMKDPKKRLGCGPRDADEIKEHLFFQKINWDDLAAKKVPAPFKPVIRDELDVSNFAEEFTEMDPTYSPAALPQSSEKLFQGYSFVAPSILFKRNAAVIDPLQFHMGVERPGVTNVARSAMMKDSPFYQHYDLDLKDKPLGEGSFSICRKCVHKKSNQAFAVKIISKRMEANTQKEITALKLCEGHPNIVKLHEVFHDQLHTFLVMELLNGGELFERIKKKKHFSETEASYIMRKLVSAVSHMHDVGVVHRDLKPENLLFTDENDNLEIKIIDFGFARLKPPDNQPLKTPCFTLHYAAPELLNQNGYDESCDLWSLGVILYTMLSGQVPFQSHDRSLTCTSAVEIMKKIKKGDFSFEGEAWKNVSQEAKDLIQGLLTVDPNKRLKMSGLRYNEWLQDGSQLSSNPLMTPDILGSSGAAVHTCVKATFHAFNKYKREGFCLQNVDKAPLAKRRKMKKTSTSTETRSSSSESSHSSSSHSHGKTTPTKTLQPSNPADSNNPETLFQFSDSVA
# human Phosphoinositide 3-kinase alpha (PI3Ka), PIK3CA (gene 5290), sequence (P42336 whole entry, looked up): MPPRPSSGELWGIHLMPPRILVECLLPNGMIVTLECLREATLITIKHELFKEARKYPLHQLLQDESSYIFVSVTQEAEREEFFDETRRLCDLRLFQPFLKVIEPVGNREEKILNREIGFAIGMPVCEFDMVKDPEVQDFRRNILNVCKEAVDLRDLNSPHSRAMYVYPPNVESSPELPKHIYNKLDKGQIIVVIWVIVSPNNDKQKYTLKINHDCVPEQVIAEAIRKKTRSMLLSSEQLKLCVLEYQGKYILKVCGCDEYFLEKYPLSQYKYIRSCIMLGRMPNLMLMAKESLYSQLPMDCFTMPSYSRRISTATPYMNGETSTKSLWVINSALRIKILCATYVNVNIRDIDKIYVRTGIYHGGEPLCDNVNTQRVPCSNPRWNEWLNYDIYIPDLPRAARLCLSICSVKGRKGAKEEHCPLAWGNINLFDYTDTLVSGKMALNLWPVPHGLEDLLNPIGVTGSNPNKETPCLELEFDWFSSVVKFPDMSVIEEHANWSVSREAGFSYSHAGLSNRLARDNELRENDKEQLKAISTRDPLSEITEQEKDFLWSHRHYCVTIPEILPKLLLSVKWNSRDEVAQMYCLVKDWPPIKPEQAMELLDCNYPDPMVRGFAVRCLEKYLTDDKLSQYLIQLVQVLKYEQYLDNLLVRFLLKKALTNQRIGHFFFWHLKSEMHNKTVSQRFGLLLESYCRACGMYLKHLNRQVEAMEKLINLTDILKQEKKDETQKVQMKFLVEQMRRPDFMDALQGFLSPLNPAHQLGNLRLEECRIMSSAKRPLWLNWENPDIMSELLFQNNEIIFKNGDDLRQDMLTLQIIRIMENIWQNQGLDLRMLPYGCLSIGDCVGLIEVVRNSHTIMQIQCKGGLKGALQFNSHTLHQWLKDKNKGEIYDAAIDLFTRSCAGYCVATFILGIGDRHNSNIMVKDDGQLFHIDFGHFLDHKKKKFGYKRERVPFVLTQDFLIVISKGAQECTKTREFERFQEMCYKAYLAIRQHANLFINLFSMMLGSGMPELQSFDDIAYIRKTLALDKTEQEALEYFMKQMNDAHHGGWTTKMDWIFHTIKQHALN
# human Matrix Metalloproteinase-3 (MMP3), MMP3 (gene 4314), sequence (P08254 whole entry, looked up): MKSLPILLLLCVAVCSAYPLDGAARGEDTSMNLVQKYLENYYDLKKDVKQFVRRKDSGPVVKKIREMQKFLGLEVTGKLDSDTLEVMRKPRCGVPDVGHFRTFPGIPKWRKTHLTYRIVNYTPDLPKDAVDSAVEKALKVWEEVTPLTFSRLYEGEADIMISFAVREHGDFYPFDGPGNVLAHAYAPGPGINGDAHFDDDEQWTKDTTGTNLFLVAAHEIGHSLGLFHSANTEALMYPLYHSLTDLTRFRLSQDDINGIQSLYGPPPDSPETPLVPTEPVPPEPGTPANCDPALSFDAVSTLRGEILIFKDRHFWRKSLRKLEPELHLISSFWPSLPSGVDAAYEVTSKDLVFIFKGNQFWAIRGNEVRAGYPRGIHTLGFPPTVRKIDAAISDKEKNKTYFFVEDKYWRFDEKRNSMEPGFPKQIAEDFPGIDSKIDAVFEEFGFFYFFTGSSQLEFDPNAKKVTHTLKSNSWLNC
# human Matrix Metalloproteinase-9 (MMP9), MMP9 (gene 4318), sequence (P14780 whole entry, looked up): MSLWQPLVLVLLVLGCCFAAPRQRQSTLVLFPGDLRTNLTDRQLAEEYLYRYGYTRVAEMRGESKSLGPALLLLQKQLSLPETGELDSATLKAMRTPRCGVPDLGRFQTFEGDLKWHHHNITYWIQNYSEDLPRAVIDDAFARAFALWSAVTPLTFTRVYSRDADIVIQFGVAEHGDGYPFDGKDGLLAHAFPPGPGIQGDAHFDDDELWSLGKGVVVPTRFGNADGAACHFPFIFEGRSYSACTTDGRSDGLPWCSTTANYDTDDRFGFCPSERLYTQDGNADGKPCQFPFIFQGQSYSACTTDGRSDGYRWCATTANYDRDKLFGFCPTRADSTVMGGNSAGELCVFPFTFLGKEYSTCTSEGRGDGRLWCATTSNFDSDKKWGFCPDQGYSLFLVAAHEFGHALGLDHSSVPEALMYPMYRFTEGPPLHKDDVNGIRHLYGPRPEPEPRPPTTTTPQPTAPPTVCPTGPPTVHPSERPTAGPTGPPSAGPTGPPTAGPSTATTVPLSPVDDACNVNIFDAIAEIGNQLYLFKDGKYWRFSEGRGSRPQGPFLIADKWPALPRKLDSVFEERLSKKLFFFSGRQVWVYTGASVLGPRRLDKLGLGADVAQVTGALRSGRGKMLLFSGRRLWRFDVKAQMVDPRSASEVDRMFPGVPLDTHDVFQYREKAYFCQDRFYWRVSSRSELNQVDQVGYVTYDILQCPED
structure (smiles),measurement,setting,value
CN(C)C(=O)Nc1ccc(Cl)c(Cl)c1,outcome,[1],inactive
CCCCOC(=O)[C@@H](C)Oc1ccc(Oc2ccc(C(F)(F)F)cn2)cc1,outcome,[1],inactive
c1ccc2[nH]c(-c3cscn3)nc2c1,AC50,[2],11.6 µM (active)
CCCOC(=O)NCCCN(C)C,outcome,[1],inactive
CCC(C)OC(=O)N1CCCCC1CCO (configuration not stated),outcome,[3],inactive
O=C(c1ccc(O)cc1O)c1ccc(O)cc1O,AC50,[4],24.1 µM (active)
same,outcome,[5],inactive
same,AC50,[2],22 µM (active)
CC(C)CCCCCCc1ccc(O)cc1,outcome,[4],inactive
same,outcome,[6],inactive
same,outcome,[2],inactive
CCCCC(CC)CN1C(=O)C2C3C=CC(C3)C2C1=O (configuration not stated),outcome,[4],inactive
COc1nc(C)nc(NC(=O)NS(=O)(=O)c2ccccc2OCCCl)n1,AC50,[7],4.32 µM (active)
N#CSCSc1nc2ccccc2s1,outcome,[8],inactive
C=CCOC(Cn1ccnc1)c1ccc(Cl)cc1Cl (configuration not stated),AC50,[7],18.6 µM (active)
same,outcome,[6],inactive
CCNc1nc(N)nc(Cl)n1,AC50,[6],25 µM (active)
S=C(S)NCCNC(=S)S.[Mn+2].[S-]C([S-])=NCCN=C([S-])[S-].[Zn+2],AC50,[1],10.8 µM (active)
same,AC50,[4],1.45 µM (active) and 9.58 µM (active)
same,AC50,[6],3.82 µM (active) and 3.7 µM (active) and 10.6 µM (active)
same,AC50,[5],20.5 µM (active)
same,AC50,[2],12.5 µM (active) and 14.2 µM (active)
same,outcome,[2],inactive
same,AC50,[3],2.41 µM (active) and 17.6 µM (active)
same,AC50,[8],6.63 µM (active) and 14.6 µM (active)
same,outcome,[8],inactive
S=C([S-])NCCNC(=S)[S-].[Mn+2],AC50,[4],2.09 µM (active)
same,outcome,[7],inactive
same,AC50,[6],16.7 µM (active)
same,AC50,[5],25 µM (active)
same,AC50,[3],25 µM (active)
same,outcome,[8],inactive
